Compound activity deposited in PubChem BioAssay by Broad Institute.
C2C12 statin – suppressors of simvastatin-induced myotoxicity in C2C12 myotubes; ATP luminescence, 48 h; scaled: DMSO 0, geranylgeraniol control 100; 330,000 tested, 0.78% active; rescue of ATP level, % at 7.49 µM;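 active = mean ATP rescue above about 67%, or every replicate alone reaching that limit, limit read from the data, passing the limit was not always enough; inconclusive = no clear call, values can overlap the other calls; inactive = mean under the limit and some replicate under it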;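 also: myotubes were challenged with 10 µM simvastatin during compound exposure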
PvdQ inh – blocks Pseudomonas aeruginosa PvdQ acylase activity | purified PvdQ acylase, fluorescence plate reader | inhibition, % at 10 µM | 340,000 tested, 0.063% active | AID 488965; in the data active = inhibition above about 30%, passing the limit was not always enough; inconclusive = no clear call, values can overlap the other calls
miR-122 sensor – miR-122 inhibition in Huh7 cells; 340,000 tested, 0.3% active; activation (reporter increase), % at 12.5 µM; AID 602342; Huh7 miR-122 Renilla luciferase sensor, 48 h; neutral wells = 0, positive control = 100;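 active = mean replicate activation score at least 90 and every replicate individually at or above 90; inconclusive = only one of the two criteria met; inactive = neither criterion met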;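 also: higher luciferase means less miR-122 activity so hits act as miR-122 inhibitors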
DENV2 CPE rescue – inhibitors of DENV2 cytopathic effect; CPE inhibition, % at 9.99 µM; DENV2-infected cells, cytopathic effect rescue, plate reader; 350,000 tested, 1.7% active; in the data active = CPE inhibition above about 20%, passing the limit was not always enough; inconclusive = no clear call, values can overlap the other calls; tested in BHK-21 cells
PGC1a acetyl inh – lowers PGC1a acetylation signal in U2OS cells | AlphaScreen anti-acetyl-lysine; with virally co-expressed GCN5 acetyltransferase | inhibition, % at 15.6 µM | AID 651687 | 350,000 tested, 0.17% active;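 active = every replicate shows inhibition of at least 40%; inconclusive = mean inhibition at least 40% but some replicate below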
Numbers stand for hits; - = inactive; ? = inconclusive; . = no result shown. This is a sample that favours compounds with a hit; in the whole collection about 2.2% have one here.

SMILES | C2C12 statin | PvdQ inh | miR-122 sensor | DENV2 CPE rescue | PGC1a acetyl inh
O=c1c2c(nc3nc(SCc4ccccc4)[nH]n13)CCC2 | - | - | 112 | . | -
CC1(Cc2ccc(Cl)c(Cl)c2)C(=O)Nc2ccc(S(=O)(=O)NC3CCCCC3)cc21 (stereo not given) | - | . | - | - | .
COc1ccc(C(CC(=O)Nc2ncccc2C)N2Cc3ccccc3C2=O)cc1 (stereo not given) | - | - | - | - | -
C[C@@H]1CN([C@@H](C)CO)C(=O)c2cc(NC(=O)Nc3ccc4c(c3)OCO4)ccc2O[C@@H](C)CCCCO[C@@H]1CN(C)Cc1ccc(C(=O)O)cc1 | . | . | - | - | -
CC(C)c1ccc(NC(=O)C2CC(=O)N=C(N)S2)cc1 (stereo not given) | 138 | - | - | . | -
COC(=O)c1ccc(NC(=S)N2CCCC2)cc1 | . | 42 | . | - | -
CCOc1cccc(C2C(C(=O)c3ccco3)=C(O)C(=O)N2c2nnc(C)s2)c1 (stereo not given) | - | - | - | - | -
CN1c2ccc(-c3ccccc3)cc2[C@@H]2[C@@H](CCN2C(=O)Nc2ccccc2F)[C@@H]1CO | - | . | - | - | -
CN(C)C(=O)c1cccc(-c2ccccc2[C@H]2[C@@H](C#N)N(C(=O)C3CC3)[C@@H]2CO)c1 | . | . | . | 69 | -
C[C@@H]1CCCCO[C@@H](CN(C)CC2CCCCC2)[C@@H](C)CN([C@H](C)CO)C(=O)c2cc(NS(=O)(=O)c3ccc(F)cc3)ccc2O1 | 96 | . | - | - | -
COc1ccc(NC(=O)N2CC(=O)N3[C@H](CO)[C@H](c4ccc(Br)cc4)[C@@H]3C2)cc1 | . | . | . | - | -
CC(=O)Nc1ccc(-c2ccnc3c2CC(C(=O)Nc2ccccc2)O3)cc1 (stereo not given) | - | . | - | 55.9 | -
O=C(c1cc(C2CC2)nn1-c1ccccc1)N1CCN(Cc2ccc(Cl)cc2)CC1 | - | - | - | - | -
CCCNC(=O)C[C@@H]1CC[C@@H]2[C@@H](COc3ccc(NC(=O)Cc4ccccc4)cc3C(=O)N2C)O1 | - | . | - | - | -
CCCCCCn1c(C(C)O)nc2ccccc21 (stereo not given) | 111 | - | - | . | -
C[C@@H]1CCCCO[C@@H](CN(C)C(=O)C2CCCCC2)[C@H](C)CN([C@H](C)CO)C(=O)c2cc(NC(=O)c3ccncc3)ccc2O1 | - | . | - | 136 | -
C[C@H]1CCCCO[C@H](CN(C)C(=O)Cc2ccccc2)[C@@H](C)CN([C@@H](C)CO)C(=O)c2cc(NS(=O)(=O)c3ccc(Cl)cc3)ccc2O1 | . | . | - | 27.7 | -
CCCN(C)C[C@@H]1OCCCC[C@@H](C)Oc2ccc(N(C)C)cc2C(=O)N([C@@H](C)CO)C[C@@H]1C | - | . | - | - | -
O=C(c1ccncc1)c1ccc(NC(=O)c2cccs2)cc1 | - | - | - | - | .
C[C@@H]1CN([C@@H](C)CO)S(=O)(=O)c2ccc(-c3cncnc3)cc2O[C@@H]1CN(C)C(=O)Cc1ccccc1 | - | . | - | - | -
C=CCn1c(SCC(=O)NCCCC)nc2scc(-c3ccco3)c2c1=O | . | - | - | . | -
CCSc1nc(C2CC2)cc(-c2cccs2)c1C#N | - | - | - | . | -
CNC[C@H]1Oc2ncc(C#Cc3ccccc3F)cc2C(=O)N([C@@H](C)CO)C[C@H]1C | - | . | - | 70.9 | -
CNc1cc(-c2ccc(OC)c(OC)c2)ncn1 | - | . | - | - | .
COc1ccc(N2C(=O)C(CC(=O)O)S/C2=N\N=C\c2cccs2)cc1 (stereo not given) | . | - | . | - | .
O=C(C[C@@H]1C=C[C@@H](NC(=O)c2cccc(F)c2)[C@@H](CO)O1)NCCN1CCCC1 | - | . | . | - | -
COc1ccc(C(=O)N2CCCCC2c2cc(C(=O)Nc3ccc(OC)cc3C)no2)cc1 (stereo not given) | - | . | - | - | -
O=C(Nc1ccc(F)cc1)Nc1ccc2c(c1)[C@@H]1C[C@H](CC(=O)N3CCOCC3)O[C@@H](CO)[C@@H]1O2 | - | . | - | - | -
CC(=O)N(C)C[C@H]1Oc2ncc(C#Cc3ccccc3)cc2C(=O)N([C@@H](C)CO)C[C@@H]1C | - | . | - | - | -
Cc1cccc(NC(=O)c2ccccc2C(=O)O)c1 | 137.1 | - | - | . | -
